From PubChem BioAssay AID686934 (National Center for Advancing Translational Sciences (NCATS), 2013)
Inconclusive results are not listed. A number with no mark means an inactive call. Calls follow the shape of the dose curve; as a rule, active = well fitted curve in the direction sought with a large enough effect; inconclusive = small, poorly fitted or top-dose-only effect, or another doubt; inactive = no such curve, though single readings can be large or run the other way.

Experiment: qHTS screen for small molecules that inhibit ELG1-dependent DNA repair: SAR in Cell-Based Luciferin Counter Assay
Settings: cell-based luciferase counter-screen, luminescence; series mostly up to 45.7 µM; activity change, negative = inhibition: at the top concentration
From the text: Cancer cells divide rapidly compared to normal cells in the body. During cell division, cancer cells need to duplicate their genome by DNA replication. The failure of genome duplication leads to cancer cells' death. Therefore, inhibitors of DNA replication could specifically kill cancer cells. Based on this concept, many chemotherapeutic agents were developed and have been used to treat cancer patients. However, there are a limited number of agents available in the clinical setting, and some of those that do exist have low efficacy and severe side effects. Therefore, if we can find the compounds that effectively block DNA replication either by directly damaging DNA or by inhibiting other cellular mechanisms, the options for cancer treatment will be broadened. With this in mind, we developed a quantitative high-throughput ELG1-luciferase reporter gene assay. Small molecules that specifically block ELG1 function in response to DNA damage can be identified by monitoring the suppression of luciferase activity. Since ELG1 defines a pathway for repairing DNA damage, agents blocking ELG1 function can be used to sensitize cancer cells to chemotherapeutic agents whose mechanism of action involves the induction of DNA damage. This assays is a counterscreen, that is more specifically, a cell-based luciferase assay following treatment with putative ELG1 antagonists to eliminate luciferase enhancers/inhibitors NIH Molecular Libraries Probe Production Network [MLPCN] NIH Chemical Genomics Center [NCGC] MLPCN Grant: R03 MH092164 Assay Provider: Kyungjae Myung, NHGRI, NIH
3 uL of substrate reagent will be pipetted into each well in 1536-well white, solid-bottom plates using a FRD dispenser, followed by addition of 23 nL of DMSO or compounds by pintool. After compound addition, 1 µL of luciferase will be added into the wells. The plates will be read in a ViewLux CCD-based plate reader.

SMILES	activity change, negative = inhibition [%]
COc1ccc(OC)c(-c2nnc3n2N=C(c2ccc(OC)c(OC)c2)CS3)c1	35.1
NC(=O)C1CCN(c2cc(-c3ccc4c(c3)OCCCO4)ncn2)CC1	62.6
O=c1[nH]c(-c2ccc(-c3cccc(Cl)c3)o2)nc2ccccc12	70.7
COc1cccc2oc(-c3ccccc3)cc(=O)c12	68.4
O=c1[nH]c(=O)n([C@@H]2O[C@H](CO)[C@@H](O)[C@H]2O)cc1F	58.2
Oc1ccc(CCc2ccccc2F)c2cccnc12	39.3
CN(C)c1ccc(/C=C2\C=Cc3ccccc32)c(F)c1	47.5
O=C1/C(=C/c2ccc(O)c(O)c2)Oc2ccccc21	74.8
ICC[n+]1csc2ccccc21	61.4
COc1ccc(-c2cnc(-c3cccnc3)o2)cc1	76
O=C(/C=C/C#Cc1cccc(NS(=O)(=O)c2ccccc2)c1)NO	-8.27
Oc1cc2cc(-c3csc(-c4ccc(F)cc4)n3)cc3c2n1CCC3	57.7
CSc1ncnc2c1ncn2C1OC(CO)C(O)C1O (stereo not given)	-15.1
O=C(Nc1ccccn1)c1sc2ccc([N+](=O)[O-])cc2c1Cl	67.8
CC(=O)Oc1ccc(-c2nc(-c3ccccc3)no2)cc1	29.3
CNC(=O)c1cc(-c2cccs2)on1	94.4
O=C(Cc1ccc(OCCCc2ccccc2)cc1)NO	60.9
COc1ccc(-c2coc3cc(O)cc(O)c3c2=O)cc1	76.9
COc1cc2c(cc1OC)C1C(=O)c3c(cc4c(c3O)C=CC(C)(C)O4)OC1CO2 (stereo not given)	-5.64
COc1cccc([C@@H]2Oc3ccc(OC)cc3C(=O)[C@H]2OC(=O)NS(=O)(=O)c2ccc(C)cc2)c1	75.9

SMILES	activity change, negative = inhibition [%]
O=C(NC1CCCC1)c1cc(-c2cccs2)on1	106
Cc1ccc2nc3sc(C(=O)NCc4ccco4)cc3cc2c1	56.4
O=C(Nc1ccccn1)c1sc2ccccc2c1Cl	-47.7
COc1ccc(C2=Nn3c(nnc3-c3ccccc3OC)SC2)cc1OC	39.9
O=C(c1cc2ccccc2[nH]1)c1cc2cc(O)ccc2[nH]1	92.7
N#Cc1ccc(-c2ccc(-c3nc4ccccc4c(=O)[nH]3)o2)cc1	-16
CC(=O)Nc1sc2c(c1-c1nc3ccccc3s1)CCCNC2	-7.56
CC(=O)OCC1=C[C@H]2[C@@H]3C(C)(C)[C@]3(OC(C)=O)C[C@@H](C)[C@]2(O)[C@@H]2C=C(C)C(=O)[C@@]2(O)C1	81.2
COc1cc(C)c2c(=O)cc(-c3ccccc3)oc2c1	91.3
Cc1ccc2c(c1)C/C(=C/c1ccc(N(C)C)cc1)C2=O	70.2
CN(C)c1ccc(/C=C2\CCc3ccccc32)cc1	64.8
Cc1noc(C)c1-c1ccc2ncnc(NCc3ccc(F)c(F)c3)c2c1	73.8
Cc1cc2ncc(-c3ccccc3)nc2cc1C	69.2
CC(=O)Nc1ccc(/C=C/c2sc3ccccc3[n+]2CCCCI)cc1	74.8
CN(C)N=Nc1ccc(/C=C2\C=Cc3ccccc32)cc1	55.6
c1cncc(CNc2ncnc3ccc(-c4ccoc4)cc23)c1	-17.6
Cc1nc(Nc2nc3ccccc3o2)nc2c1CCCC2	45.6
COc1ccccc1/C=C/c1nc2ccccc2o1	61.4
Cc1csc(CNc2ncnc3ccc(-c4ccoc4)cc23)c1	-13.4
COC(=O)Nc1nc2ccc(C(=O)c3cccs3)cc2[nH]1	84.7
